Assay outcomes as filed in PubChem BioAssay.
Shown are actives, neighbours in structure and some others; about 3.7% of the full set was active somewhere.
BoNT A protease: BoNT A light chain protease inhibition; multiplex microsphere protease substrate cleavage, flow cytometry; inhibition, % at 10 µM; 360,000 compounds, 0.17% hits; AID 588499
MazEF act: MazEF (E. coli) toxin RNase activation. activation, % at 20 µM. FAM/BHQ RNA-DNA oligo cleavage fluorescence, 5 h. 350,000 compounds, 0.32% hits. P0AE70; in the data active = activation above about 50%
Target sequence (P0AE70 whole entry, looked up): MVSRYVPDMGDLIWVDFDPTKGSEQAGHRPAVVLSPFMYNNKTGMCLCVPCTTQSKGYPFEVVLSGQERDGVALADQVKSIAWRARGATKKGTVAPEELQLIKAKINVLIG
BoNT-F LC inh: BoNT F light chain protease inhibition; inhibition, % at 10 µM; 360,000 compounds, 0.22% hits; Multiplex microsphere protease cleavage assay, flow cytometry; in the data active = inhibition above about 35%, passing the limit was not always enough; inconclusive = no clear call, values can overlap the other calls
Anthrax LF inh2: blocks Bacillus anthracis lethal factor protease. P15917. multiplex microsphere protease cleavage assay, LF. inhibition, % at 10 µM. 360,000 compounds, 0.12% hits. AID 588501
Bead autofluor: compound fluorescence in toxin protease inhibitor counterscreen; 360,000 compounds, 3.1% hits; compound autofluorescence counterscreen, microsphere flow cytometry; active compounds read high; fluorescence intensity (concentration not given with the values); in the data active = fluorescence intensity above about 16000; inconclusive = no clear call, values can overlap the other calls
Large screens that a line does not name were inactive; ! = not confirmed by another sample. Cut-off read from the data, not from the text of the source, unless noted: active = inhibition above about 30%; inconclusive = no clear call, values can overlap the other calls; inactive = below that.

C=CC(=O)NC(NC(=O)C=C)c1ccc(Br)cc1	BoNT A protease inconclusive, Bead autofluor 21256
O=C(c1ccccc1-c1nc(-c2ccccc2)no1)N1CCOCC1	Bead autofluor 18009
CN1CCN(C2CN(C3CCCC3)S(=O)(=O)C2)CC1 (stereo not given)	none (no result: MazEF act)
NC(=O)COC(=O)C1CSC2(c3ccc(F)cc3)CCC(=O)N12 (stereo not given)	none
Cc1ccc(S(=O)ONc2cccc(NOS(=O)c3ccc(C)cc3)c2)cc1 (stereo not given)	none
Cc1cc(O)c(NC(=O)c2ccc(Br)o2)cc1C	Bead autofluor 21608
COCCN(C(=O)CSc1nnc(C)n1-c1ccc(C)cc1)c1c(N)n(Cc2ccccc2)c(=O)[nH]c1=O	Bead autofluor 17749
O=C(Nc1cccc(Cl)c1N1CCCC1)c1ccc([N+](=O)[O-])o1	none
CC1CCN(C(=O)CSc2nc(N)cc(N)n2)CC1	Bead autofluor 23394
Cc1ccc(Cn2nnc(C(=O)Nc3cccc(C)c3C)c2N)cc1	BoNT A protease inconclusive, Bead autofluor 19408
COc1ccc(C(C)(O)c2nc(-c3ccc(N(C)C)cc3)cs2)cc1 (stereo not given)	none (no result: MazEF act)
Cc1ccc(NC(=S)NCc2cccn2C)cc1	Bead autofluor 22735
O=C(Nc1ccn(Cc2ccc(Cl)cc2)n1)c1ccc2c(c1)OCO2	Bead autofluor 24410
Cc1ccc(/C=N/NS(=O)(=O)c2ccc([N+](=O)[O-])cc2)o1	none
C=C1[C@@H](O)[C@H](CC(C)C)N(Cc2ccccc2Br)S1(=O)=O	none
O=C(O)CCCC(=O)Nc1cccc(-c2nc3ccccc3[nH]2)c1	Bead autofluor 16669
Cc1cccc(NS(=O)(=O)c2ccc(Br)s2)n1	Bead autofluor 19822
C(=N\N1CCN(Cc2cccc3ccccc23)CC1)/c1cccnc1	Bead autofluor 20176
CCOC(=O)CC(=O)CSc1ccc2nnc(-c3cccc(F)c3)n2n1	BoNT A protease inconclusive, Bead autofluor 16650
CSc1ccc(NC(=O)N2CCN(c3nc4ccccc4s3)CC2)cc1	BoNT A protease inconclusive, Bead autofluor 21539
O=C(Nc1cccc(Cl)c1Cl)C1CCN(C(=O)c2cccs2)CC1	none
COc1ccc2c(CN3CCN(Cc4ccccc4)CC3)cc(=O)oc2c1	none
O=C(COc1cc(F)ccc1[N+](=O)[O-])Nc1cccc(S(=O)(=O)NC2=NCCC2)c1	none
CSc1ccc(Cn2c(C)c(C(=O)NCc3ccc4c(c3)OCO4)sc2=O)cc1	none (no result: MazEF act)
Cc1ccccc1-c1nc(CN2CCC(C(=O)NCCCN3CC(C)CC(C)C3)CC2)c(C)o1 (stereo not given)	Bead autofluor 22754
COc1cccc(C(=O)NNC(=O)c2ccc3ccccc3c2)c1	none
O=C(O)C1CC=CCC1C(=O)N1CCN(c2nc(-c3ccccc3Cl)c3cc(Br)ccc3n2)CC1 (stereo not given)	Bead autofluor 16567
CC1(C(=O)NCC(F)(F)F)CCN1C(=O)Cc1ccc(-c2ccccc2)cc1 (stereo not given)	none (no result: MazEF act)
Cc1cc2nc(-c3cccnc3SCC(=O)NCc3ccco3)[nH]c2cc1C	Bead autofluor 22154
O=C(Nc1cc(Cl)cc(Cl)c1)C(NCCO)c1ccccc1 (stereo not given)	Bead autofluor 22640
COc1ccc(NC(=O)CSc2nnc3n2CCCCC3)cc1S(=O)(=O)N(C)C	none
Cc1cccc(C)c1NC(=O)C1c2ccccc2OCC(=O)N1CCc1c[nH]c2ccccc12 (stereo not given)	none (no result: MazEF act)
Cc1cccc(C(=O)N=c2c(C#N)cc3c(=O)n4cccc(C)c4nc3n2Cc2ccco2)c1	MazEF act 54!
CCN(CC)CCCn1c(=S)[nH]c2cc(OC)c(OC)cc2c1=O	BoNT A protease inconclusive, Bead autofluor 22782
Cc1ccc(S(=O)(=O)NCc2ccc3c(c2)cc(C)n3C)cc1	BoNT A protease 81
Nc1nnnn1/N=C/c1ccccn1	Bead autofluor 21208
Cc1cccc(CSc2nnnn2-c2ccccc2)c1	none
CCOC(=O)N=S(N)(=O)c1ccccc1 (stereo not given)	Bead autofluor 20787
NS(=O)(=O)c1ccc(CNC(=O)/C=C/c2ccc(Cl)c(Cl)c2)cc1	none
CCOc1ccc(C(c2c(C)[nH][nH]c2=O)c2c(C)[nH][nH]c2=O)cc1OC	none
O=C(CNC(=O)N1CC(=O)Nc2ccccc21)NCc1ccc(F)cc1	none
CCOC(=O)c1c(C)n(-c2ccccc2)c2ccc(OCCN(C)C)cc12	none
CC(=O)Nc1ccc(OCC(O)CN2CCN(S(=O)(=O)c3ccc(NC(C)=O)cc3)CC2)cc1 (stereo not given)	none
COc1ccc([C@@H]2C[C@H]3CN(Cc4ccccc4OC)C(=O)[C@]34CCCN24)cc1C	Bead autofluor 19989
COc1cc(C2CC(=O)N(CC(=O)NCc3ccco3)c3ccccc3S2)cc(OC)c1OC (stereo not given)	Bead autofluor 24105
CCCN1CCN(C(c2cc3cc(OCC)ccc3[nH]c2=O)c2nnnn2C2CCCCC2)CC1 (stereo not given)	BoNT A protease inconclusive, Bead autofluor 22710
CC1CN(S(=O)(=O)N(C)C)CCN1S(=O)(=O)N(C)C (stereo not given)	Bead autofluor 19855
CCC(=O)N(CC)C1=C(O)c2ccccc2C(=O)C1=O	Bead autofluor 20676
c1ccc2c(c1)CNc1ccccc1-2	none
COC(=O)[C@]1(Cc2ccccc2)N[C@H](CN(C)C(=O)COc2ccccc2)[C@@H]2C(=O)N(Cc3ccccc3)C(=O)[C@@H]21	none
O=C(c1ccc(S(=O)(=O)NCc2ccco2)cc1)N1CCN(Cc2ccccc2F)CC1	Bead autofluor inconclusive
O=C(COc1ccc(S(=O)(=O)NCc2ccccc2)cc1Cl)N1CCOCC1	Bead autofluor 23739
CC(=O)Oc1ccc2c(c1)O/C(=C\c1ccncc1)C2=O	none
CCCc1cc(=O)[nH]c(SCC(=O)Nc2cccc(S(=O)(=O)N3CCOCC3)c2)n1	none
C=C1C(C(=O)Nc2ccccc2)C1C(=O)Nc1ccccc1 (stereo not given)	none
C/C(N)=C(/C#N)C(=O)CSc1nnc(-c2ccccc2Br)o1	none
C=CCOC(=O)c1ccc(N2CCN(c3ccccc3)CC2)nc1	none
O=C(NCc1cccnc1)c1cc(C2CCCCN2C(=O)c2ccc(Cl)cc2)on1 (stereo not given)	none (no result: MazEF act)
Cc1oc(=O)c(NC(=O)c2cccc(Cl)c2)cc1C(=O)c1ccccc1	BoNT A protease inconclusive, Bead autofluor 21979
CNC(=O)C1=NCCCc2cc(OC)c(OC)cc21	BoNT A protease inconclusive, Bead autofluor 20275
Cc1cccc(S(=O)(=O)c2c(N)n(/N=C/c3ccccc3)c3nc4ccccc4nc23)c1	Bead autofluor 16348
CCCc1cc(=O)[nH]c(SCc2nc3ccccc3s2)n1	Bead autofluor 19993
COc1cc2c(cc1O)C(CSC)Cc1cc3c(cc1N(C)CC2)OCO3 (stereo not given)	none
O=C(NCc1ccco1)c1ccccc1NS(=O)(=O)c1ccc(Br)s1	Bead autofluor 22236
CCOc1ccccc1N(C)S(=O)(=O)c1ccc2[nH]cc(C(=O)N(CCOC)CCOC)c(=O)c2c1	none
CCOC(=O)C1C(c2ccccc2)C(C(=O)OCC)C1c1ccccc1 (stereo not given)	none
